Values joined by “and” are separate entries in the source; they are usually repeats but may differ in a detail not shown here. Equal entries are not always repeated. Results filed as inconclusive are left out. A structure can be active in one record and inactive in another. Active and inactive are the calls of the source. Rule for the calls, unless noted: active = hit-call score of the fitted dose curve at least 0.9, where 1 is the maximum; inconclusive = response in the unintended direction; inactive = score below 0.9.
Legend:
[1] = tested on: Sodium/Iodide Symporter (NIS), SLC5A5 (gene 6528); assay: CPHEA_Stoker_NIS_Inhibition_RAIU: CPHEA's Radioactive Iodide Uptake (RAIU) Assay for Sodium/Iodide Symporter (NIS) Inhibition, Stoker and Laws Labs (AID 2283841)
Outline: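 Iodide uptake read as CPM of intracellular 125I (final 329 pM) after 2 h room-temperature exposure in HEPES-buffered HBSS, pH 7.4. Human NIS-expressing HEK293T cells; six concentrations 0.001–100 uM, 0.5% DMSO, normalised to DMSO wells.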

[2] = BSK_MyoF_SRB: Viability Assessment in the BioMAP Diversity Plus: MyoF Assay (AID 2284267; active = hit-call score of the fitted dose curve at least 0.9, where 1 is the maximum; inactive = score below 0.9;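 note: total protein by SRB absorbance in parallel cultures as cytotoxicity measure; cells assessed 24 h after compound addition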); conditions: primary human lung fibroblasts
Outline: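 Human lung fibroblasts dosed with chemical and assessed 24 h later for overt cytotoxicity in parallel cultures. Total protein quantified by sulforhodamine B staining (0.1% SRB after 10% TCA fixation), read at 560 nm, analysed in positive direction versus DMSO baseline.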

[3] = read-out: Matrix Metallopeptidase 1 (MMP1), MMP1 (gene 4312); assay: BSK_MyoF_MMP1: BioMAP Diversity Plus: MyoF Assay for Matrix Metallopeptidase 1 (MMP1) Biomarker Activity (AID 2284268; active = hit-call score of the fitted dose curve at least 0.9, where 1 is the maximum; inactive = score below 0.9); conditions: primary human lung fibroblasts
Outline: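 MMP1 measured by ELISA 24 h after dosing primary human lung fibroblasts; cytotoxicity checked in parallel cultures by sulforhodamine B total-protein staining read at 560 nm.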

[4] = read-out: Interleukin-8 (IL8), CXCL8 (gene 3576); assay: BSK_IMphg_IL8: BioMAP Diversity Plus: IMphg Assay for Interleukin-8 (IL8) Biomarker Activity (AID 2284277; active = hit-call score of the fitted dose curve at least 0.9, where 1 is the maximum; inactive = score below 0.9); conditions: primary human endothelial cells with macrophages
Outline: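 Co-culture of human venular endothelial cells and macrophages exposed to chemicals for 24 h; IL-8 quantified by ELISA and compared against the DMSO baseline, with SRB total-protein staining in parallel cultures for cytotoxicity.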

[5] = read-out: Interleukin-1 alpha (IL1a), IL1A (gene 3552); assay: BSK_IMphg_IL1a: BioMAP Diversity Plus: IMphg Assay for Interleukin-1 alpha (IL1a) Biomarker Activity (AID 2284290; active = hit-call score of the fitted dose curve at least 0.9, where 1 is the maximum; inactive = score below 0.9); conditions: primary human endothelial cells with macrophages
Outline: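 Human venular endothelial cells co-cultured with macrophages, IMphg system. IL-1α is measured by ELISA 24 h after dosing and fitted in the positive direction against DMSO. Cytotoxicity is assessed by SRB staining of parallel cultures.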

[6] = BSK_3C_Vis: BioMAP Diversity Plus: 3C Assay for Morphology Visualization (AID 2283025; active = hit-call score of the fitted dose curve at least 0.9, where 1 is the maximum; inactive = score below 0.9;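 note: fitted both ways so gain or loss versus DMSO counts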); conditions: primary human endothelial cells (HUVEC)
Outline: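 Human umbilical vein endothelial cells in the 3C system were imaged by light microscopy 24 h after chemical dosing to record cell morphology. Activity was fitted bidirectionally against DMSO as negative control and baseline; the endpoint serves as a background control.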

[7] = read-out: Transforming growth factor beta 1 (TGFb1), TGFB1 (gene 7040); assay: BSK_BE3C_TGFb1: BioMAP Diversity Plus: BE3C Assay for Transforming growth factor beta 1 (TGFb1) Biomarker Activity (AID 2283036; active = hit-call score of the fitted dose curve at least 0.9, where 1 is the maximum; inactive = score below 0.9); conditions: primary human bronchial epithelial cells; actives raise or lower the signal
Outline: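 Human primary bronchial epithelial cells (BE3C system) were dosed with chemical and TGF-b1 levels measured by ELISA at 24 h. Activity was fitted bidirectionally relative to DMSO negative control as baseline.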

[8] = read-out: Transforming growth factor beta 1 (TGFb1), TGFB1 (gene 7040); assay: BSK_KF3CT_TGFb1: BioMAP Diversity Plus: KF3CT Assay for Transforming growth factor beta 1 (TGFb1) Biomarker Activity (AID 2283072; active = hit-call score of the fitted dose curve at least 0.9, where 1 is the maximum; inactive = score below 0.9); conditions: primary human keratinocytes with fibroblasts; actives raise or lower the signal
Outline: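 Human keratinocyte plus foreskin fibroblast primary co-culture, dosed with chemical for 24 h. TGF-b1 quantified by ELISA. Activity fitted bidirectionally against DMSO negative control as baseline.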

[9] = target: chimpanzee Androgen Receptor (AR), AR (gene 747460) (UniProt O97775); assay: NVS_NR_cAR: NovaScreen (NVS) Nuclear Receptor Binding Assay for chimpanzee Androgen Receptor (AR) (AID 2283346);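 note: radioligand displacement from AR measured by scintillation counting in a cell-free assay; a loss of bound radioligand signal versus DMSO counts as binding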
Chain of chimpanzee Androgen Receptor (AR), AR (gene 747460) (O97775 whole entry, looked up): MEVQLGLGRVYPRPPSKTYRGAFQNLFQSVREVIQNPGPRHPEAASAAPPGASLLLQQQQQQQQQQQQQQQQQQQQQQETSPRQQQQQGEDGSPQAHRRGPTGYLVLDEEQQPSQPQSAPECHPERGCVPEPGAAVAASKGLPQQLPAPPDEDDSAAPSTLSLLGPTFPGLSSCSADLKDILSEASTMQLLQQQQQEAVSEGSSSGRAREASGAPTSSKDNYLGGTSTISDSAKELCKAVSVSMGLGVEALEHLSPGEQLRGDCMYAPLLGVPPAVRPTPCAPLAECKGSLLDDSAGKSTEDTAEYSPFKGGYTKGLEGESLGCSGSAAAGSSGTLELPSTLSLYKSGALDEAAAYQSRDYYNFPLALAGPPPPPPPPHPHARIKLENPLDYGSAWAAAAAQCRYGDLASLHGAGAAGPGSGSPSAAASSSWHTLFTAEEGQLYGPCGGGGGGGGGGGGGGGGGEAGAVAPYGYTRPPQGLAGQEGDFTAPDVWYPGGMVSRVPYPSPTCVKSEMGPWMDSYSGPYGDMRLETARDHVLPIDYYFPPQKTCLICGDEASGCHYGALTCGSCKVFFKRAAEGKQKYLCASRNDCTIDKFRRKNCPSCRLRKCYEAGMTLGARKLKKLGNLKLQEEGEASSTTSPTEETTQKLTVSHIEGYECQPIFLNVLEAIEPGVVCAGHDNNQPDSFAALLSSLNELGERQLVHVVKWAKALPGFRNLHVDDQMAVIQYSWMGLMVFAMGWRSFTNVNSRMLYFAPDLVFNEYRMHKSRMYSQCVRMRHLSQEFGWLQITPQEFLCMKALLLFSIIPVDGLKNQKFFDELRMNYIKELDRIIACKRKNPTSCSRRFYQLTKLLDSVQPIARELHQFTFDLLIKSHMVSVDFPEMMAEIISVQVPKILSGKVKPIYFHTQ
Outline: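 Radioligand binding to chimpanzee AR expressed in Sf9/Sf21 cells, cell-free, measured 72 h after dosing by lysate-based scintillation counting. Loss of signal vs DMSO; initial duplicate screen at 25 uM, actives retested in concentration series.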

[10] = tested on: Thyroperoxidase (TPO), gene 54314; assay: CCTE_Simmons_AUR_rTPO: CCTE's Amplex UltraRed Assay for Thyroperoxidase (TPO) Inhibition, Simmons Lab (AID 2283662)
Outline: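 Rat thyroid microsomes (5 ug protein) were incubated with test compound (8 concentrations, 5 nM–87.5 uM final, 0.5% DMSO), 25 uM Amplex UltraRed and 300 uM H2O2 in 200 mM phosphate buffer for 30 min at 37C in the dark; fluorescence read at 544/590 nm.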

[11] = CCTE_Simmons_CellTiterGLO_HEK293T: Viability Assessment in CCTE's Assays for Thyroperoxidase (TPO) Inhibition, Simmons Lab (AID 2283665);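 for AC50: cells exposed to compound for 24 h before readout; actives reduce ATP signal below DMSO vehicle meaning cytotoxicity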
Outline: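 HEK293T cells in DMEM with 1% FBS were dosed with 8 concentrations (5 nM–87.5 uM final, 0.5% DMSO) for 24 hr at 37C; ATP content was read by CellTiter-Glo luminescence, loss-of-signal versus DMSO, three biological replicates.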

[12] = target: human Peripheral-type Benzodiazepine Receptor (PBR), TSPO (gene 706) (UniProt P30536); assay: NVS_MP_hPBR: NovaScreen (NVS) Membrane Protein Assay for human Peripheral-type Benzodiazepine Receptor (PBR) (AID 2283331);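 note: hits reduce radioligand binding relative to DMSO baseline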
Chain of human Peripheral-type Benzodiazepine Receptor (PBR), TSPO (gene 706) (P30536 whole entry, looked up): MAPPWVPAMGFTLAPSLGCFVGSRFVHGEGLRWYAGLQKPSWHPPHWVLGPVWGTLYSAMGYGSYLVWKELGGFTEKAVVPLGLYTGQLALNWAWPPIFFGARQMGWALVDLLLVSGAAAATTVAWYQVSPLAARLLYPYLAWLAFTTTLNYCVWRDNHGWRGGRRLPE
Outline: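 Radioligand displacement on human colonic cell membranes, 1 h incubation; bound radioactivity by filtration and scintillation counting. Primary screen in duplicate at 25 uM single concentration, actives followed up in concentration series; loss of binding versus DMSO.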

[13] = target: Retinoic acid receptor RXR-alpha (Homo sapiens) (UniProt P19793); assay: OT_NURR1_NURR1RXRa_0480: Odyssey Thera (OT) 8-hour HEK293T Protein Complementation Assay for Nurr1/retinoid X receptor (RXR) (AID 2283385)
Chain of Retinoic acid receptor RXR-alpha (Homo sapiens) (P19793 whole entry, looked up, the tested form may be a part): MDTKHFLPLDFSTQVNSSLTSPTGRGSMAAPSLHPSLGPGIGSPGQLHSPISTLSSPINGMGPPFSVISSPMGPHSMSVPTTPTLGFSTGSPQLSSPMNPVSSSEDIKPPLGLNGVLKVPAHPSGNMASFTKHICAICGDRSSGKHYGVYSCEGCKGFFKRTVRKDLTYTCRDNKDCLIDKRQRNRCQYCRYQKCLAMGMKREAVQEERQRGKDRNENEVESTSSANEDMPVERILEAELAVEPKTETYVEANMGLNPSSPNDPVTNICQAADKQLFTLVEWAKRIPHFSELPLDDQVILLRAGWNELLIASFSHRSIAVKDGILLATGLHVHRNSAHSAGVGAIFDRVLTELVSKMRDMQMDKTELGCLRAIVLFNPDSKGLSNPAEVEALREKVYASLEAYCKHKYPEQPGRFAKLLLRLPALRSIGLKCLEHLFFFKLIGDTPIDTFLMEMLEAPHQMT
Outline: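 HEK293T cells expressing Nurr1 and RXRα fused to reporter fragments were dosed with compound for 8 hours. Complex formation was read as fluorescence intensity and analysed as gain of signal against DMSO as baseline.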

[14] = target: Retinoic acid receptor RXR-alpha (Homo sapiens) (UniProt P19793); assay: OT_NURR1_NURR1RXRa_1440: Odyssey Thera (OT) 24-hour HEK293T Protein Complementation Assay for Nurr1/retinoid X receptor (RXR) (AID 2283386)
Outline: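 HEK293T cells were dosed with compound and read 24 h later by fluorescence intensity in a protein-fragment complementation format, where Nurr1–RXRα interaction reconstitutes a split reporter. Activity was fitted as gain of signal relative to DMSO baseline.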

[15] = target: mouse Peroxisome Proliferator-activated Receptor gamma (PPARg), Pparg (gene 19016) (UniProt P37238); assay: ATG_mPPARg_XSP2: Attagene TRANS-FACTORIAL Multi-Species (XSP2) HepG2 Assay for mouse Peroxisome Proliferator-activated Receptor gamma (PPARg) (AID 2283830);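 note: hits are gains in reporter mRNA above DMSO so AC50 marks activation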
Chain of mouse Peroxisome Proliferator-activated Receptor gamma (PPARg), Pparg (gene 19016) (P37238 whole entry, looked up, the tested form may be a part): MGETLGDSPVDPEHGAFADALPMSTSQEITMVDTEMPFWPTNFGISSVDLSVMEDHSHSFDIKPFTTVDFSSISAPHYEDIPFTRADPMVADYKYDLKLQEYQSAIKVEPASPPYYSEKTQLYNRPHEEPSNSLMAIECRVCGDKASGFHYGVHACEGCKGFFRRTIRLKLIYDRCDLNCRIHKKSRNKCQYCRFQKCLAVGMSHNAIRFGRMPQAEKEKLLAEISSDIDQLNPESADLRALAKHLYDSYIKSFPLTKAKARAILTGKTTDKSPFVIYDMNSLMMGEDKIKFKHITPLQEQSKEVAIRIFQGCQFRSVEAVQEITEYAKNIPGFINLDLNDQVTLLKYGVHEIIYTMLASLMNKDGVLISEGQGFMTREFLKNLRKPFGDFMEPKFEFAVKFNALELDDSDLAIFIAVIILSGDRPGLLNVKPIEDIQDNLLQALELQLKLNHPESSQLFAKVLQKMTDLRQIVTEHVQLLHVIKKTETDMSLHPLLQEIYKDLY
Outline: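 HepG2 cells transiently transfected with GAL4-UAS reporter units for chimeric NR-Gal4 proteins including mouse PPARg, exposed 24 h; medium contained 3 nM 6-alpha-fluorotestosterone and 1.5 nM norgestrel. Reporter mRNA quantified by RT-PCR, HpaI digestion and capillary electrophoresis, vs DMSO.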

[16] = target: zebrafish Thyroid Hormone Receptor alpha (TRa), thraa (gene 30670) (UniProt Q98867); assay: ATG_zfTRa_XSP2: Attagene TRANS-FACTORIAL Multi-Species (XSP1) HepG2 Assay for zebrafish Thyroid Hormone Receptor alpha (TRa) (AID 2283832);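 note: actives raise zebrafish TRa-Gal4 reporter transcript above DMSO baseline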
Chain of zebrafish Thyroid Hormone Receptor alpha (TRa), thraa (gene 30670) (Q98867 whole entry, looked up, the tested form may be a part): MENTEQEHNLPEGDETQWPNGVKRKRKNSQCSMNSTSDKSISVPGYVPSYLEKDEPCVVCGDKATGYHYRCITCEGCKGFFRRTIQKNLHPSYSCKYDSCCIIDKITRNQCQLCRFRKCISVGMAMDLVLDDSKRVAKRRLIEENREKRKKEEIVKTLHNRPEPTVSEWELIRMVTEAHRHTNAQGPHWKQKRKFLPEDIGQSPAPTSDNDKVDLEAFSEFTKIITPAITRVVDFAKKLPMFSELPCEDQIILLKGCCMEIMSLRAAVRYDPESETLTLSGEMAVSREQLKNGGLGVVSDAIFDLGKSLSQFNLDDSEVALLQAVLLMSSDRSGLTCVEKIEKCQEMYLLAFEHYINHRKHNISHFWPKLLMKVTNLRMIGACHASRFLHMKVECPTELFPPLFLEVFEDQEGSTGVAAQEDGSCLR
Outline: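 HepG2 cells transiently transfected with multiplexed GAL4-UAS reporter units expressing chimeric NR-Gal4 proteins; 24 h after dosing, reporter mRNA measured by RT-PCR, FAM labelling, HpaI digestion and capillary electrophoresis; gain of signal versus DMSO baseline.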

[17] = CCTE_Deisenroth_AIME_384WELL_CTox_Inactive: Cytotoxicity Assessment (CTOX) in CCTE's 384-well Estrogen Receptor Transactivation Assay without AIME metabolic competence (metabolism negative), Deisenroth Lab (AID 2284039);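 note: cell viability via live-cell protease substrate cleaved to fluorescent probe; cells exposed 24 h to medium preincubated 2 h with alginate-water beads without S9; loss of fluorescence signal means loss of viability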
Outline: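 Fluorescent protease-substrate viability readout after 24 h exposure of VM7Luc4E2 cells to conditioned medium. Chemicals (0.002–200 uM) first sat 2 h over alginate-water beads, no S9. Data fitted bidirectionally, loss of signal meaning viability loss.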

[18] = TOX21_PR_LUC_Followup_Antagonist_viability: Viability Assessment in the Tox21 HEK293 Progesterone Receptor (PR) Antagonism Luciferase Follow-Up Assay (AID 2283940)
Outline: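 HEK293-PR-A-luc cells, precultured 5 days in assay medium with 10% charcoal-stripped FBS, were seeded at 3,000 cells/well, treated with compounds in DMSO for 16 h at 37C, and viability was read as cellular ATP by CellTiter-Glo luminescence.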

THRA (gene 7067) = THRA (gene 7067) (UniProt P10827); assay: TOX21_TRA_COA_Antagonist_Followup_ratio: Tox21 Thyroid Hormone Receptor alpha Antagonism through Coactivator Recruitment Follow-Up Assay, Ratio (AID 2283953)
Chain of THRA (gene 7067) (P10827 whole entry, looked up, the tested form may be a part): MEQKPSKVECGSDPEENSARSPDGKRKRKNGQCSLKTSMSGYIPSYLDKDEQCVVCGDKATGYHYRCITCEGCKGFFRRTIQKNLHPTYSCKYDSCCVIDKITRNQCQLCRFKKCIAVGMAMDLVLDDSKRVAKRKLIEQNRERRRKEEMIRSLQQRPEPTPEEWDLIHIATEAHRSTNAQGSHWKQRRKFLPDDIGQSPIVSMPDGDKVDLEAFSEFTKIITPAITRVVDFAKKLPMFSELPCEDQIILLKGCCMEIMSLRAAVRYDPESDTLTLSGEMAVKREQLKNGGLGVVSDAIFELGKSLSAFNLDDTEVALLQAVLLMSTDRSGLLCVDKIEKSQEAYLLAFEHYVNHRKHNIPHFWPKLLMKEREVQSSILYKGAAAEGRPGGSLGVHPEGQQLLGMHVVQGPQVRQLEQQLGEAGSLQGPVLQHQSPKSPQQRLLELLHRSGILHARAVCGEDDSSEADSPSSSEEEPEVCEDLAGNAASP
Outline: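 This follow-up to the GH3 luciferase screen checks specificity in a cell-free format. It measures SRC-2 coactivator peptide binding to TRα LBD by TR-FRET and scores loss of ratio signal relative to DMSO.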

[19] = TOX21_PR_LUC_Followup_Agonist_viability: Viability Assessment in the Tox21 HEK293 Progesterone Receptor (PR) Agonism Luciferase Follow-Up Assay (AID 2283941);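 note: loss of signal means cytotoxicity so actives lower viability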
Outline: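 HEK293-PR-A-luc cells, pre-cultured 5 days in 10% charcoal-stripped FBS, were seeded at 3,000 cells/well, rested 5 h at 37C, then given compound in DMSO for 16 h at 37C. Cellular ATP was read by CellTiter-Glo luminescence; signal loss indicates cytotoxicity.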

**Q.** What does the source list for `OC(C(F)(F)F)(C(F)(F)F)C(O)(C(F)(F)F)C(F)(F)F`?
**A.** outcome [1]: inactive; AC50 [2]: 36.7 µM (active) and 37.8 µM (active); AC50 [3]: 48.4 µM (active) and 47.9 µM (active); AC50 [4]: 5.86 µM (active); outcome [4]: inactive; AC50 [5]: 7.66 µM (active); outcome [5]: inactive

**Q.** For `COC(=O)/C=C\C(=O)OC`, which outcome [6] is on record?
**A.** inactive

**Q.** And the outcome [7]?
**A.** inactive

**Q.** And the outcome [8]?
**A.** inactive

**Q.** And the outcome [9]?
**A.** inactive

**Q.** And the outcome [2]?
**A.** inactive

**Q.** And the outcome [3]?
**A.** inactive

**Q.** With `CCCCC(CC)COC(=O)C=Cc1ccc(OC)cc1` (centres undefined) as the compound, how does the outcome [10] read?
**A.** inactive

**Q.** What about the outcome [11] of the same compound?
**A.** inactive

**Q.** For `Cc1cc(O)cc(C)c1Cl`, which AC50 [12] is on record?
**A.** 8.12 µM (active)

**Q.** What about the outcome [13] of the same compound?
**A.** inactive

**Q.** And the outcome [14]?
**A.** inactive

**Q.** What about the AC50 [15] of the same compound?
**A.** 72.9 µM (active)

**Q.** And the outcome [15]?
**A.** inactive

**Q.** What about the AC50 [16] of the same compound?
**A.** 100 µM (active)

**Q.** What about the outcome [16] of the same compound?
**A.** inactive

**Q.** What does the source list for `CCC(C)=NO`?
**A.** outcome [6]: inactive; outcome [7]: inactive; outcome [8]: inactive; outcome [13]: inactive; outcome [14]: inactive; outcome [17]: inactive

**Q.** With `CCC(C)(CCC(C)C)C(=O)O` (centres undefined) as the compound, how does the outcome [17] read?
**A.** inactive

**Q.** What does the source list for `COc1ccc(C(=O)c2ccccc2O)c(O)c1`?
**A.** outcome [10]: inactive; AC50 [11]: 81.7 µM (active)

**Q.** Which outcome [9] does the source give for `CCCCCC1CCCC(=O)O1` (centres undefined) here?
**A.** inactive

**Q.** For `CC(=[OH+])/C=C(/C)[O-].CC(=[OH+])/C=C(/C)[O-].CC(=[OH+])/C=C(/C)[O-].[Al]`, which outcome [12] is on record?
**A.** inactive

**Q.** For `Oc1ccc2c(c1)Cc1ccccc1-2`, which outcome [18] is on record?
**A.** inactive

**Q.** For `O=[Se](O)O`, which AC50 (THRA (gene 7067)) is on record?
**A.** 34.4 µM (active)

**Q.** For `CC(O)(c1ccc(Cl)cc1)c1ccc(Cl)cc1`, which outcome [19] is on record?
**A.** inactive

**Q.** Which outcome [18] does the source give for `CC(COc1ccccc1)N(CCCl)Cc1ccccc1` (centres undefined) here?
**A.** inactive

**Q.** And the outcome [19]?
**A.** inactive

**Q.** For `CO[C@H]1C[C@@H]2CC[C@@H](C)[C@@](O)(O2)C(=O)C(=O)N2CCCC[C@H]2C(=O)O[C@H]([C@H](C)C[C@@H]2CC[C@@H](O)[C@H](OC)C2)CC(=O)[C@H](C)/C=C(\C)[C@@H](O)[C@@H](OC)C(=O)[C@H](C)C[C@H](C)\C=C/C=C/C=C/1C`, which outcome (THRA (gene 7067)) is on record?
**A.** inactive
